HCV inhibitor: inhibitors of hepatitis C virus infection. hit rate 3.4% among 340,000. Potency, µM (doses to about 41.8 µM), inactives show at the highest dose activity change, negative = inhibition, hits mostly inhibitors. Huh7.5.1 HCVcc-Cre infection, luciferase reporter, 44 h. AID 651820; also: % is scaled to controls: 0 for no effect and ±100 for the full control effect
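After 44 h co-culture of compound, cells and HCVcc-Cre (~0.5 moi), substrate is added for 15 min at room temperature and luciferase measured over 15 sec. Cells were seeded at 1,000/well and pre-cultured 4 h.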
NS1 function inh: influenza NS1 inhibition; Potency, µM (top dose mostly 46.1 µM), without a hit: top-dose activity, positive = more growth; hit rate 0.4% among 270,000; calls by dose curve; also: actives are rising curves; nearly all actives have a fitted effect of over 50% in size
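Recovery from NS1-induced slow growth read by OD600 in budding yeast switched to galactose assay medium (pH 6.0, -URA) at 1:100 dilution. Compound 23 nl per well; the matching strain lacking NS1 serves as control.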
AMA1 RON2 block: disrupts binding of P. falciparum AMA1 to RON2; AlphaScreen AMA1-biotinylated RON2 peptide binding; hit rate 0.2% among 360,000; Potency, µM (series often up to 58.2 µM), inactives show top-dose activity change, negative = inhibition, most hits filed as inhibitors; AID 720542;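 also: 0% = vehicle wells and -100% = peptide control; nearly all actives have a fitted effect of over 45% in size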
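AMA1 (3D7) with his tag at 25 nM final met compounds first, then biotinylated RON2 peptide at 25 nM; detection used donor plus acceptor beads, 10 µg/mL apiece, read by AlphaScreen after 30 min at room temperature.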
SARS PLP yeast: inhibitors of SARS-CoV papain-like protease in yeast | AID 485353 | S. cerevisiae expressing SARS-CoV PLpro, growth rescue | hit rate 0.19% among 330,000 | Potency, µM (top dose mostly 32.9 µM), without a hit: at the top dose activity, positive = growth rescue, hits mostly activators; calls by dose curve; also: 0% is about no effect; nearly all actives have a fitted effect of over 55% in size
Pf growth 48h: inhibits P. falciparum growth in the first generation, 48 h. P. falciparum luciferase growth in erythrocytes, 48 h. Potency, µM (titrated, usually from 28.7 µM), without a hit: at the top dose activity change, negative = inhibition, usual class: inhibitors. hit rate 5.9% among 310,000. AID 504832; also: % is scaled to controls: 0 for no effect and ±100 for the full control effect
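Read-out is firefly luciferase luminescence from an integrated reporter in P. falciparum, so falling signal marks reduced parasite growth. Infected erythrocytes were at 2% hematocrit and 0.1% parasitemia (final) in Albumax-supplemented RPMI 1640.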
Pf growth 96h: inhibits malaria parasite growth, 96 h | AID 504834 | P. falciparum luciferase reporter growth, 96 h | Potency, µM (series often up to 28.7 µM), for inactives: at the top dose activity change, negative = inhibition, actives largely listed as inhibitors | hit rate 6.9% among 320,000; also: % is scaled to controls: 0 for no effect and ±100 for the full control effect
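P. falciparum expressing integrated firefly luciferase, in erythrocytes at 2% hematocrit, 0.05% parasitemia, incubated with compounds 96 h at 37 C, 5% CO2. Growth inhibition read as loss of luminescence; two-generation exposure targets delayed-death apicoplast inhibitors.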
Numbers without * were called inactive; ? = inconclusive; . = not tested or not shown; [ ] = another dose, or the depositor's remark. A selection: hits, their analogues and other compounds. The true share with any hit is near 12%. Unless noted, calls follow the shape of the dose curve; as a rule, active = well fitted curve in the direction sought with a large enough effect; inconclusive = small, poorly fitted or top-dose-only effect, or another doubt; inactive = no such curve, though single readings can be large; an effect the other way counts as inactive or inconclusive. Potency is read from the fitted curve at half-maximal effect.

SMILES	HCV inhibitor	NS1 function inh	AMA1 RON2 block	SARS PLP yeast	Pf growth 48h	Pf growth 96h
Cc1ccnc(NC(=O)C(C)n2cc([N+](=O)[O-])cn2)c1 (centres undefined)	3.4%	.	-1.3%	-4.6%	17.7%	191.2%
Cc1cc(C(=O)CN2C(=O)NC(c3ccccc3)(c3ccccc3)C2=O)c(C)n1Cc1ccccc1	-48.4%	26.9%	-13.3%	-3.1%	?	8.28µM*
COc1cccc(CN(C)C(=O)c2cccc(S(=O)(=O)N3CCN(c4ccc(F)cc4)CC3)c2)c1OC	?	.	-28.5%	3.7%	10.4µM*	?
COc1cc2c(cc1OC)C1=C(C#N)CCC(=NC(=O)c3ccc(Cl)cc3)N1CC2	5.5%	-10.5%	9.4%	7.3%	-1.9%	?
Cc1ccc(S(=O)(=O)N2CCOCC2)cc1C(=O)OCCOc1cccc(Cl)c1	?	.	6.9%	-6.1%	?	10.4µM*
CCc1nc2ccc(C(=O)NCCc3ccco3)cc2nc1CC	?	-8.1%	4.0%	-12.6%	86.3%	?
CCN1CCN(c2ccc(NC(=O)c3cccc(S(=O)(=O)N4CCCC4)c3)cc2)CC1	-21.2%	.	4.6%	3.6%	.	.
N#Cc1c(-c2ccccc2)cc(C2CC2)nc1N	?	-34.9%	11.4%	-6.2%	-27.9%	.
CCS(=O)(=O)N1CCN(c2ccnc3cc(Cl)ccc23)CC1	-18.6%	0.4%	-13.7%	0.2%	11.7µM*	10.4µM*
Cc1ccccc1-n1nc(C(=O)c2cccs2)cc(-c2nc3ccccc3[nH]2)c1=N	10µM*	6.6%	33.6%	4.0%	3.7µM*	?
Clc1cccc(-c2ccc(-c3nc4ccccn4c3NCc3ccccc3)cc2)c1	14.1µM*	.	-2.0%	7.0%	.	.
COc1cc2sc3cc(NCc4ccc(C)o4)ccc3c(=O)c2cc1OC	3.55µM*	.	-6.6%	1.5%	.	.
COC(=O)[C@@H](NC(=O)N1CCN(c2cccc(C(F)(F)F)c2)CC1)C(C)C	10.5%	-20.2%	12.7%	-8.3%	?	?
CC(C)CC(NC(=O)OCc1ccccc1)C(=O)NC(Cc1c[nH]c2ccccc12)C(=O)O (centres undefined)	.	.	-3.0%	.	.	.
CCCCNc1nc(-c2ccccc2)nc(-n2ccnc2)n1	3.55µM*	-7.4%	-9.4%	4.3%	.	0.0%
C[C@@]12C(=O)N(c3cccc(F)c3)C(=O)N1[C@H](c1ccc(F)cc1)[C@@H]1C(=O)N(C3CCCCC3)C(=O)[C@@H]12	8.3%	-8.0%	4.1%	4.1%	?	-15.6%
Cc1ccc(C(=O)O)cc1NC(=O)Nc1cccc2ccccc12	15.0%	16.8%	-4.9%	-4.6%	33.2%	2.62µM*
CCOc1ccc(-n2c(SCC(N)=O)nc3c(c2=O)SCC3)cc1	-14.9%	6.8%	-4.3%	1.7%	8.28µM*	-30.5%
COc1ccc(NC(=O)CN(C)C(=O)c2cn(-c3ccccc3)nc2-c2cccnc2)cc1	-3.0%	.	76.2%	.	8.28µM*	?
CCCCCOC(=O)Cc1c(C)nc(-c2ccccc2)[nH]c1=O	22.6%	0.8%	-5.4%	-2.5%	1.85µM*	?
COc1ccc(/C=C/C(=O)NCCSCc2ccco2)cc1OC	1.6%	-0.5%	-2.9%	0.2%	-3.9%	-18.9%
COc1ccccc1CNC(=O)Cn1cc(Br)ccc1=O	9.4%	2.3%	-10.4%	3.5%	59.1%	48.3%
Cc1ccc(S(=O)(=O)N2CCOCC2)cc1C(=O)OC(C)C(=O)c1ccccc1 (centres undefined)	3.55µM*	.	2.8%	-4.3%	?	0.2%
Cc1cc(C)n2nc(SCc3nc4ccccc4[nH]3)nc2n1	-0.4%	?	-1.0%	19.0%	44.6%	7.38µM*
CC[C@@H]1[C@H]2CCCC(=O)N3CC[C@@H](C[C@@H]1Nc1ccccc1)[C@@H]23	5.1%	-5.0%	-7.6%	0.0%	?	0.0%
SMILES	HCV inhibitor	NS1 function inh	AMA1 RON2 block	SARS PLP yeast	Pf growth 48h	Pf growth 96h
O=C(O)C(CCCCNS(=O)(=O)c1ccc(F)cc1)NS(=O)(=O)c1ccc(F)cc1 (centres undefined)	16.9%	1.9%	30.8%	4.0%	0.0%	-14.4%
C/C(=N\NC(=S)Nc1ccccc1C)c1cc2ccccc2o1	?	6.1%	-3.2%	0.2%	?	7.38µM*
Cc1ccc(CNC(=O)c2sc3ccc(S(=O)(=O)N4CCCCC4)cc3c2N)cc1	31.6µM*	20.8%	.	-8.2%	-9.4%	?
Cc1cc(C)n(-c2nc3c(c(=O)[nH]c(=O)n3C)n2Cc2ccccc2)n1	2µM*	-4.2%	-3.0%	0.5%	16.6%	0.4%
COc1cccc(C(=O)OCC(=O)NC(C)CCc2ccccc2)c1O (centres undefined)	6.1%	-2.2%	14.8%	-0.6%	7.7%	4.1%
CC(C)NCC(O)c1ccc(N)c(C#N)c1 (centres undefined)	.	.	.	.	-2.3%	12µM*
CCOC(=O)c1ccc2c(c1)NCc1cccc(OC)c1O2	-27.5%	-33.6%	-5.2%	-4.6%	151.0%	246.5%
COc1ccc(CN(C)CC2CCCN(CCc3ccccc3C)C2)cc1O (centres undefined)	?	5.9%	-3.0%	-10.2%	5.86µM*	?
CS(=O)(=O)c1sc(C(=O)NC(=O)Nc2cccc(C(F)(F)F)c2)c2c1C=CCC2	5.4%	-5.4%	10.3%	-5.6%	2.33µM*	13.7%
COc1ccc(NS(=O)(=O)c2cc(NC(=O)/C=C/c3cccs3)ccc2N2CCOCC2)cc1	?	6.4%	3.6%[2.32 µM]	6.7%	?	7.38µM*
CCN=C1S/C(=C\c2ccc(O)c(OCC)c2)C(=O)N1CC	?	-7.0%	-10.0%	21.2%	1.9%	?
O=S(=O)(Nc1nc2cc3c(cc2nc1Cl)OCCO3)c1ccccc1	-10.6%	-2.0%	?	2.7%	14.7µM*	16.4%
CC1(OC(=O)C2CCCC2)C(=O)C=C2C=C(c3ccsc3)N(C3CCCCC3)C=C2C1=O (centres undefined)	8.7%	17.4%	-20.5%	2.4%	11.7µM*	?
CC(=O)N1CCN(CC(=O)Nc2cc(S(=O)(=O)N3CCOCC3)ccc2C)CC1	6.4%	.	-8.5%	-1.8%	35.7%	-6.3%
CC(=O)N1CCN(Cc2nc3cc(NC(=O)c4ccccc4C)ccc3n2C)CC1	-12.2%	0.5%	7.0%	0.4%	-1.2%	?
CN(Cc1cnccn1)C(=O)C1CCC(=O)N(CCc2ccccc2)C1 (centres undefined)	-14.7%	12.5%	-1.1%	6.8%	-7.3%	?
O=C1C(Cc2ccccc2)NC(=S)N1Cc1ccccc1 (centres undefined)	6.8%	3.1%	17.4%	1.7%	21.6%	-25.5%
COc1cc(/C=C/c2ccc3cccc(O)c3n2)c(Br)cc1O	.	-7.8%	.	-9.3%	?	21.0%
CCn1c(NCc2cc(Br)ccc2NS(=O)(=O)c2ccc(C)cc2)nc2ccccc21	10µM*	-0.3%	0.9%	0.1%	?	4.65µM*
CCn1c(=O)cc(SCC(=O)N2CCN(c3ccccc3F)CC2)c2ccccc21	14.1µM*	-46.6%	-13.8%	-6.0%	?	-4.1%

Bioassay records from PubChem BioAssay.
